High-throughput results deposited in PubChem by National Center for Advancing Translational Sciences (NCATS).
Sampled rows, rich in hits. Any-hit rate of the full collection: about 7.4%.
Rab9 promoter act = qHTS Assay for Rab9 Promoter Activators | 2.8% of 320,000 active | AID 485297, 2010 | Potency, µM (top dose mostly 9.22 µM), actives largely listed as activators | Huh7 Rab9 promoter-luciferase reporter, luminescence, 24 h; also: nearly all actives have a fitted effect of over 60% in size
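Huh7 cells stably carrying Rab9 promoter–luciferase reporter, plated 1500 cells/well, compound added after 2 h and incubated 24 h at 37 °C; luciferase luminescence then read after 10 min with detection reagent.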
SMN2 splice enh = qHTS Assay for Enhancers of SMN2 Splice Variant Expression | HEK293 SMN2-luciferase splicing reporter, luminescence, 30-36 h | AID 1458, 2008 | 2.8% of 210,000 active | Potency, µM (highest dose often 46.1 µM), actives largely listed as activators; also: nearly all actives have a fitted effect of over 55% in size
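HEK293 cells carry an SMN2 […]–luciferase reporter in which exon 7 inclusion puts luciferase in frame. Cells were plated 10-12 h before compound addition, then incubated 30-36 h at 37C. ONE-Glo luminescence was read; sodium butyrate at 4.5 mM final served as control.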
FLuc counter = qHTS profiling assay for firefly luciferase inhibitor/activator using purifed enzyme and Km concentrations of substrates (counterscreen for miR-21 project); purified FLuc, Km substrates, luminescence inhibition; Potency, µM (titrated, usually from 57.5 µM), usual class: inhibitors; 6.9% of 360,000 active; also: nearly all actives have a fitted effect of over 55% in size
Target sequence (P08659 whole entry, looked up): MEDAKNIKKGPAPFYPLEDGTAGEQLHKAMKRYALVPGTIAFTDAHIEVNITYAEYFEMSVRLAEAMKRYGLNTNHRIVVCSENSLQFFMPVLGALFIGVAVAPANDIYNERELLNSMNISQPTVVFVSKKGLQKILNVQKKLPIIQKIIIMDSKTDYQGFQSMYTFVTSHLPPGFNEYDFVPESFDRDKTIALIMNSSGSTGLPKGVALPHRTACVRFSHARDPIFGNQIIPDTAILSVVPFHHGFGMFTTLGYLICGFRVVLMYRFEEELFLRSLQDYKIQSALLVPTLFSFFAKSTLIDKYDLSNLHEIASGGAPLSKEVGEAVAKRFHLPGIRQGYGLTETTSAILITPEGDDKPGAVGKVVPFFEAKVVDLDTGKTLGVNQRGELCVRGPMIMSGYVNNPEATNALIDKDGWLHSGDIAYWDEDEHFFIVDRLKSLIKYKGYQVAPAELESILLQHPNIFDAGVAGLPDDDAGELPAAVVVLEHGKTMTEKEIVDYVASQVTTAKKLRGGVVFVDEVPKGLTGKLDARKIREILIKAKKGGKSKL
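Biochemical qHTS of compounds, final roughly 60 µM downward over six points, against 10 nM purified firefly luciferase using Km concentrations of substrates (10 uM D-luciferin, 10 uM ATP) in Tris acetate pH 7.5 buffer; luminescence output.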
NPC1 prom act = qHTS Assay for NPC1 Promoter Activators. Huh7 NPC1 promoter luciferase reporter, 24 h. 2.4% of 320,000 active. AID 485313, 2010. Potency, µM (series often up to 9.22 µM), most hits filed as activators; also: nearly all actives have a fitted effect of over 60% in size
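In 1536-well qHTS, Huh7 cells harboring an NPC1 promoter–luciferase construct received compound for 24 h; activation was quantified by luminescence following luciferase reagent addition.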
ELG1 genotoxic = qHTS screen for small molecules that induce genotoxicity in human embryonic kidney (HEK293T) cells expressing luciferase-tagged ELG1; HEK293T ELG1-luciferase reporter, luminescence, 16 h; AID 504466, 2011; Potency, µM (highest dose often 46 µM), usual class: activators; 1.3% of 330,000 active; also: nearly all actives have a fitted effect of over 60% in size
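Genotoxic stress is detected as increased luminescence from luciferase-tagged ELG1 in HEK293T cells, measured with ONE-Glo after a 16 hr treatment at 37 °C.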
A number is an active result; 0 = inactive; ? = inconclusive; - = not tested or not shown. Calls follow the shape of the dose curve; as a rule, active = well fitted curve in the direction sought with a large enough effect; inconclusive = small, poorly fitted or top-dose-only effect, or another doubt; inactive = no such curve, though single readings can be large; an effect the other way counts as inactive or inconclusive.

SMILES	Rab9 promoter act	SMN2 splice enh	FLuc counter	NPC1 prom act	ELG1 genotoxic
Cc1ccc(NC(=O)Cc2coc3c(C)c(C)ccc23)c(C)c1	-	0	0	-	-
O=c1c2ccccc2sn1-c1ccccc1	0	0	7.6µM	0	0
Cc1cccc(C(=O)NNC(=O)c2ccccc2O)c1	?	-	21.3µM	3.16µM	?
CC1CC(=O)c2cnc(Nc3ccccc3)nc2C1 (stereo not drawn)	3.5µM	11µM	9.5µM	3.2µM	5.8µM
CCc1cccc(NC(=O)c2cnn(-c3ccccc3)c2C)c1	2.2µM	-	2.1µM	0.89µM	1.8µM
CCCCOc1ccc(C(=O)N/C(=C/C=C/c2ccccc2)C(=O)O)cc1	0	0	15µM	0	0
Cc1ccc(-c2cc(C(=O)NCCc3ccccc3)c3c(-c4ccc(C)cc4)[nH]nc3n2)cc1	-	-	0	-	-
O=C(/C=C/c1ccc(O)c([N+](=O)[O-])c1)c1ccc2ccccc2c1	0	-	7.6µM	0	0
CCc1ccc(NC(=O)c2cc3ccccn3n2)cc1	-	-	1.9µM	-	-
O=CN/C=C/c1cc(F)cc(F)c1F	-	0	-	-	-
CCn1nc(C(=O)N[C@@H](CCSC)c2nc3ccccc3[nH]2)c2ccccc2c1=O	0	0	11µM	0	0
COC(=O)c1ccc(NC(=O)C(=O)N2CCCC2)cc1	?	?	21µM	2.8µM	?
O=C(N/N=C/c1cccc([N+](=O)[O-])c1)c1cc2c(ccc3ccccc32)o1	0	0	0	?	0
COc1cc(SC)ccc1C(=O)OCC(=O)NC1CCCC1	?	0	24µM	0	?
O=C(Nc1ccc2c(c1)OCCO2)c1oc2ccccc2c1NC(=O)C1CC1	0	?	?	0	0
COc1cccc(C(=O)Nc2cccc3cccnc23)c1OC	0	-	24µM	0	0
COc1ccc([C@H]2CC(=O)C=C(c3cccc(OCc4ccccc4)c3)C2)cc1	0	-	0	0	0
CCOc1ccc2oc(C(=O)Nc3ccc4c(c3)OCO4)c(C)c2c1	2.8µM	-	5.4µM	3.2µM	?
O=C(/C=C/c1ccccc1)c1ccc(O)cc1O	-	0	-	-	-
CCN1CCN(C(=O)c2cc3c(OC)c(OC)c(OC)cc3[nH]2)CC1	0	-	0	0	0
O=C(COc1ccccc1)N1CCN(C(=O)c2ccc([N+](=O)[O-])cc2)CC1	3.16µM	-	9.53µM	3.98µM	?
CCc1nn(CC(=O)NCC(C)c2ccccc2)c(=O)c2cc3c(OC)cccc3n12 (stereo not drawn)	-	0	0	-	-
O=C(Nc1ccc2oc(-c3cccnc3)nc2c1)c1ccccc1F	-	0	?	-	-
O=C(N/N=C/c1ccncc1)c1cc2c(ccc3ccccc32)o1	0	0	?	0	0
COc1ccc(/C=C/C(=O)NCCOc2ccc(C)cc2)cc1	0	0	?	0	0
SMILES	Rab9 promoter act	SMN2 splice enh	FLuc counter	NPC1 prom act	ELG1 genotoxic
Cc1ccc(-c2csc(-c3nc(-c4ccc(Br)s4)cs3)n2)cc1	-	0	0	-	-
COc1ccc(N=N/C(=C\O)C(=O)c2ccco2)cc1	0	0	24µM	0	0
CCCCNC(=O)c1cccc(-n2cnc3cccnc32)c1C	-	-	0	-	-
Cc1cccc(N2CCN(c3ncnc4c3nc3n4CCCCC3)CC2C)c1 (stereo not drawn)	-	-	0	-	-
Cc1ccc(Cl)c2sc(NC(=O)C3=COCCO3)nc12	0	-	19µM	0	?
CC(C)C[C@@H](CSc1ccccc1)N1CCN(CC(C)C)CCC1=O	?	-	15µM	?	?
COc1ccc(C2c3[nH]c4ccccc4c3CCN2Cc2ccoc2)c(F)c1 (stereo not drawn)	0	-	0	0	0
O=C(NCc1cccnc1)c1ccc(-c2ccc(Cl)cc2)o1	0	-	?	0	0
CC(=O)C1=C(O)C=C2Oc3c(C(C)=O)c(O)c(C)c(O)c3C2(C)C1=O (stereo not drawn)	-	0	-	-	-
CCOc1ccc(-c2cc(C(=O)N3CCN(c4cc(Cl)ccc4C)CC3)c3ccccc3n2)cc1	-	-	9.53µM	-	-
Cc1ccnc(NC(=O)c2cc3ccccc3oc2=O)c1	1.1µM	11µM	0.85µM	1.6µM	?
